Compounds without any hit were thinned out: in the full panel of roughly 83,000, 20% have a hit.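 Negative percent growth values reflect cell death: -40 means 40% of the cells present at the start died, and -100 means all died.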 Values without a mark were called inactive. The source made the active and inactive calls. How the source made its calls: active means growth percent below 10; inactive means the rest.

Some test systems named below: NCI-H23 lung; NCI-H226 lung; NCI-H322M lung; HOP-62 NSCLC; NCI-H460 lung; HOP-92 NSCLC; NCI-H522 lung; A549/ATCC NSCLC; 786-0 renal; COLO 205 colon.
Common to all, as to assay: NCI-60 one-dose screen, 48 h (100 = growth as untreated, 0 = no growth, -100 = all killed)
Common to all, as to conditions: 10 µM unless noted

Take `COc1ccc(C2CC(c3ccc(Nc4ccnc5cc(Cl)ccc45)cc3)=NN2c2ccccc2)cc1` (stereo not given): the growth with NCI-H23 lung is 97.7%; with NCI-H226 lung, 102%; in the assay with NCI-H322M lung it was 100%; in the assay with HOP-62 NSCLC it was 106%; with NCI-H460 lung, 85.6%; in the assay on HOP-92 NSCLC it was 68.5%. In addition, the growth in the assay with NCI-H522 lung is 90.6%; with A549/ATCC NSCLC, 85.8%; in the assay on 786-0 renal, 100%; with COLO 205 colon, 86.5%.
`COc1ccc(/C(=C\c2ccc3c(c2)OCO3)C(=O)Nc2nc3ccccc3s2)cc1`: the growth in the assay on NCI-H23 lung is 106%; in the assay with NCI-H226 lung, 97.6%; in the assay on NCI-H322M lung, 94.4%; in the assay with HOP-62 NSCLC, 95.5%; in the assay on NCI-H460 lung it was 110%; in the assay with HOP-92 NSCLC, 104%. For the same compound, the growth is 81.5% in the assay with NCI-H522 lung, 93.9% in the assay on A549/ATCC NSCLC, 97.2% in the assay on 786-0 renal and 110% in the assay with COLO 205 colon.
Consider `COc1ccc(/C=C(/C(=O)N2CCN(c3ccccc3)CC2)c2cc(OC)c(OC)c(OC)c2)cc1O`, for which the growth in the assay on NCI-H23 lung was 31.5%; with NCI-H226 lung, 28.9%; in the assay with NCI-H322M lung, 42%; in the assay on HOP-62 NSCLC, 20.6%; in the assay with NCI-H460 lung, 5.38% (active); in the assay with HOP-92 NSCLC, 94%. Also, the growth in the assay with NCI-H522 lung was -9.76% (active); in the assay on A549/ATCC NSCLC, 17.4%; in the assay with 786-0 renal, 25.5%; with COLO 205 colon it was 35.7%.
In the case of `CC1C2CCC(C2)C1COCCOCCO` (stereo not given), the growth with NCI-H23 lung was 107%; in the assay on NCI-H226 lung, 104%; in the assay on NCI-H322M lung it was 109%; with HOP-62 NSCLC, 108%; in the assay on NCI-H460 lung, 112%; in the assay with HOP-92 NSCLC, 105%. The growth is 96% in the assay on NCI-H522 lung, 92% with A549/ATCC NSCLC, 104% in the assay with 786-0 renal and 121% in the assay on COLO 205 colon.
Turning to `CSC1=NC(=Nc2c(C)cccc2C)C2(CCC(C(C)(C)C)CC2)N1c1ccc(Cl)cc1` (stereo not given), the growth in the assay with NCI-H23 lung was 48.6%; in the assay on NCI-H226 lung it was 48.6%; in the assay with NCI-H322M lung it was 64.8%; in the assay on HOP-62 NSCLC, 42%; in the assay on NCI-H460 lung it was 16%; in the assay with HOP-92 NSCLC it was 62.7%. Further, the growth with NCI-H522 lung was 48.2%; in the assay with A549/ATCC NSCLC it was 30.5%; with 786-0 renal, 51.1%; in the assay with COLO 205 colon, 40.8%.
`COc1ccc(CCN2COc3c([C@@H](C)CCC=C(C)C)ccc(C)c3C2)cc1OC`: the growth is 39.1% in the assay on NCI-H23 lung; 82.3% in the assay on NCI-H226 lung; 88.2% with NCI-H322M lung; 73.4% in the assay with HOP-62 NSCLC; 34.5% in the assay on NCI-H460 lung; -1.29% (active) in the assay on HOP-92 NSCLC. The growth was 64.7% in the assay with NCI-H522 lung, 74.3% in the assay with A549/ATCC NSCLC, 52.4% with 786-0 renal and -92.9% (active) with COLO 205 colon.
Turning to `CO[C@@]12[C@@H]3NC3CN1C1=C(C(=O)C(N)=C(C)C1=O)[C@@H]2COC(N)=O` (stereo not given in full), the growth in the assay with NCI-H23 lung was -3.61% (active); with NCI-H226 lung, -5.36% (active); in the assay with NCI-H322M lung it was 14.4%; in the assay with HOP-62 NSCLC, 19.2%; with NCI-H460 lung, -18.9% (active); with HOP-92 NSCLC it was 12.8%. Besides, the growth in the assay on NCI-H522 lung was -9.07% (active); with A549/ATCC NSCLC, -61% (active); in the assay with 786-0 renal, -3.82% (active); in the assay with COLO 205 colon it was -0.289% (active).
As for `O=C(O)c1cn(-c2ccccc2)nc1-c1ccc(O)cc1`, the growth in the assay with NCI-H23 lung is 93.9%; in the assay on NCI-H226 lung, 107%; in the assay on NCI-H322M lung it was 100%; with HOP-62 NSCLC it was 92.7%; with NCI-H460 lung it was 94.7%; in the assay on HOP-92 NSCLC, 85.5%. Besides, the growth was 78.6% in the assay on NCI-H522 lung, 92.4% in the assay on A549/ATCC NSCLC, 97.4% in the assay on 786-0 renal and 109% with COLO 205 colon.
Turning to `COc1cc(-c2nc(-c3nc4cc(C(=O)c5ccccc5)ccc4[nH]3)cc3c2[nH]c2ccccc23)cc(OC)c1OC`, the growth in the assay with NCI-H23 lung was 104%; in the assay with NCI-H226 lung, 91.1%; in the assay on NCI-H322M lung it was 99.4%; in the assay with HOP-62 NSCLC it was 97.7%; in the assay with NCI-H460 lung, 95.6%; with HOP-92 NSCLC, 82.5%. Further, the growth with NCI-H522 lung was 90.6%; in the assay with A549/ATCC NSCLC, 75.9%; in the assay with 786-0 renal, 97.3%; in the assay on COLO 205 colon it was 97.7%.
Take `CC(C)[C@H](CN)NC[C@H](C)NS(=O)(=O)c1ccc(C(C)(C)C)cc1`: the growth is 97% with NCI-H23 lung; 74.2% in the assay on NCI-H226 lung; 101% with NCI-H322M lung; 94.6% in the assay with HOP-62 NSCLC; 100% in the assay on NCI-H460 lung; 71.9% in the assay on HOP-92 NSCLC. For the same compound, the growth in the assay on NCI-H522 lung is 96.2%; with A549/ATCC NSCLC, 98.7%; with 786-0 renal, 90.3%; in the assay on COLO 205 colon, 105%.
In the case of `COc1ccccc1/C=N\NC(=S)Nc1ccc(F)cc1`, the growth in the assay on NCI-H23 lung was 72.5%; in the assay with NCI-H226 lung it was 90.9%; with NCI-H322M lung it was 96%; in the assay on HOP-62 NSCLC, 79.8%; in the assay with NCI-H460 lung, 80.5%; in the assay on HOP-92 NSCLC it was 71%. For the same compound, the growth with NCI-H522 lung is 38.1%; in the assay on A549/ATCC NSCLC, 68%; in the assay on 786-0 renal, 93.6%; with COLO 205 colon, 91.9%.
`COC(=O)/C=C/c1cc(OC(C)=O)c2c(c1)[C@@H](C(=O)OC)[C@H](c1ccc(OC(C)=O)c(OC(C)=O)c1)O2`: the growth with NCI-H23 lung is 20.7%; in the assay on NCI-H226 lung it was -7.97% (active); in the assay on NCI-H322M lung, 60%; with HOP-62 NSCLC, 24%; in the assay on NCI-H460 lung, 11.4%; with HOP-92 NSCLC it was 12.9%. Also, the growth in the assay on NCI-H522 lung was -25.3% (active); with A549/ATCC NSCLC, 20.6%; in the assay on 786-0 renal, 21.5%; in the assay on COLO 205 colon, 47.1%.
On to `COc1cc(-c2csc(NC(=O)Nc3cccc(C(F)(F)F)c3)n2)cc(OC)c1OC`, for which the growth in the assay on NCI-H23 lung is 27.8%; in the assay with NCI-H226 lung it was 55.6%; in the assay on NCI-H322M lung, 68.3%; with HOP-62 NSCLC it was 63.6%; in the assay with NCI-H460 lung, 53.8%; in the assay on HOP-92 NSCLC, 47.8%. The growth in the assay on NCI-H522 lung was 40.7%; with A549/ATCC NSCLC, 34.2%; in the assay on 786-0 renal, 64.2%; with COLO 205 colon it was 75.4%.

These data come from PubChem BioAssay (NCI).
